# Source: PubChem BioAssay (National Center for Advancing Translational Sciences (NCATS))
# LmPK inhibitor: blocks Leishmania mexicana pyruvate kinase activity; Q27686; purified LmPK, Kinase-Glo ATP luminescence, 1 h; Potency, µM (titrated, usually from 57.5 µM), without a hit: at the top dose activity change, negative = inhibition, actives largely listed as inhibitors; 290,000 tested, 0.37% active; AID 1721; further: on the % scale 0 is the no-effect control and ±100 the full control effect
#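 qHTS format; LmPK 0.1 nM; substrates PEP 0.5 mM and ADP 0.1 mM. One-hour room-temperature incubation, then coupled luciferase luminescence; 0.5 nM enzyme wells mark activation.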
# Giardia FBPA inh: blocks Giardia fructose-bisphosphate aldolase activity; AID 2451; Potency, µM (series often up to 59.6 µM), for inactives: top-dose activity, negative = inhibition, most hits filed as inhibitors; A8B2U2; 290,000 tested, 0.71% active; purified Giardia FBPA; further: on the % scale 0 is the no-effect control and ±100 the full control effect; nearly all actives have a fitted effect of over 55% in size
# Target sequence (A8B2U2 whole entry, looked up): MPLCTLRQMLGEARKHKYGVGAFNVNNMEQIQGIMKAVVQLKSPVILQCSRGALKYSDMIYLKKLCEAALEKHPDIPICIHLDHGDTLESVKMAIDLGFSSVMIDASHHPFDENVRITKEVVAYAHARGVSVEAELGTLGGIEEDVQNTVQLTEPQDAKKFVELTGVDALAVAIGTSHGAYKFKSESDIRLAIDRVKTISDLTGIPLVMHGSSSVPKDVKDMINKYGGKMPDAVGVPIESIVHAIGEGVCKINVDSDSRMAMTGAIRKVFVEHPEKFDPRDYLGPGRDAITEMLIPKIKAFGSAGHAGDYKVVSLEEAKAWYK
#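 40 nM FBPA preincubated 10 min at RT with compound (up to 57.5 uM final), then substrate plus GAPDH/TPI/NAD/arsenate coupling and diaphorase/resazurin added. Fluorescence read after 20 min at RT, 525/598 nm.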
# SARS PLP yeast: inhibitors of SARS-CoV papain-like protease in yeast; S. cerevisiae expressing SARS-CoV PLpro, growth rescue; Potency, µM (highest dose often 32.9 µM), inactives show top-dose activity, positive = growth rescue, actives largely listed as activators; 330,000 tested, 0.19% active; calls by dose curve; further: 0% is about no effect; nearly all actives have a fitted effect of over 55% in size
# RE007 growth inh: less growth of the S. pombe RE007 Vpr strain; Potency, µM (highest dose often 92.2 µM), without a hit: top-dose activity change, negative = less growth, actives largely listed as inhibitors; AID 651644; S. pombe RE007 Vpr strain, BacTiter-Glo ATP luminescence, 24 h; 360,000 tested, 0.21% active; active means well fitted falling curve with a large enough effect; inconclusive means small, poorly fitted or top-dose-only effect; inactive means no such curve, though single readings can be large or run the other way; further: on the % scale 0 is the no-effect control and ±100 the full control effect; nearly all actives have a fitted effect of over 50% in size
#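 Fission yeast RE007 carrying one integrated HIV-1 vpr copy, seeded at OD 0.01 in PMG+AL medium with 23 nL pinned compound. Grown 24 h at 30 degrees; viability read by BacTiter-Glo luminescence after 5 min.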
# TbPYK inhibitor: T. brucei pyruvate kinase inhibition; TbPYK enzyme, Kinase-Glo Plus ATP luminescence, 45 min; Potency, µM (highest dose often 76.8 µM), inactives show at the highest dose activity, negative = inhibition, most hits filed as inhibitors; 410,000 tested, 0.12% active; Q57TT1; further: on the % scale 0 is the no-effect control and ±100 the full control effect; nearly all actives have a fitted effect of over 50% in size
#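 Luminescent Kinase-Glo Plus end-point after 45 min room-temperature reaction of T. brucei pyruvate kinase started with 130 uM ADP (final). Buffer TEA 50 mM pH 7.2 with KCl, MgCl2, BSA, Tween-20; titration-based qHTS with fitted concentration-effect curves.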
# * hit, by the source's call; ? = inconclusive; . = not tested or not shown; [ ] = another dose, or the depositor's remark. Most compounds without a hit are left out; they make up all but 1.1% or so of the library. Unless noted, the call rests on the fitted dose curve; in most records, active means well fitted curve in the direction sought with a large enough effect; inconclusive means small, poorly fitted or top-dose-only effect, or another doubt; inactive means no such curve, though single readings can be large; an effect the other way counts as inactive or inconclusive. Potency means the concentration at half of the fitted maximal effect.
SMILES,LmPK inhibitor,Giardia FBPA inh,SARS PLP yeast,RE007 growth inh,TbPYK inhibitor
CCOC(=O)c1ccc(N2C(=O)CC(N3CCOCC3)C2=O)cc1 (stereo unspecified),-4%,3%,-22%,35µM*,4%
CCOc1ccc(C(=O)Nc2nnc(S(=O)(=O)N(C)Cc3ccco3)s2)cc1,-1%,6%,0%,1%,0%
CSc1nnc(-c2ccco2)c(-c2ccco2)n1,-1%,3.5µM*,-3%,-24%,?
O=C(/C=C/c1cccc([N+](=O)[O-])c1)c1ccccc1,.,0%,.,.,.
S=C(S)N1CCCC1,.,13µM*,.,-5%,-14%
Nc1ccc(S(=O)(=O)c2cccc(N)c2)cc1,-1%,4%,0%,5%,2%
Cn1cnc(S(=O)(=O)N2CCC(C(=O)NCc3ccc(Cl)cc3)CC2)c1,.,.,.,.,3%
C=CCOc1c(Cl)cc(CNc2ccc(N(C)C)cc2)cc1OC,-3%,4.5µM*,-1%,-18%,-9%
COc1ccc(-c2cc3ncc(-c4ccccc4)c(N)n3n2)cc1,16µM*,-8%,-1%,-26%,-6%
N/C(=N\OC(=O)c1ccc(Cl)cc1)c1ccccn1,5µM*,1%,-20%,?,?
COc1ccc(CCn2c3c(c(=O)[nH]c2=O)C(NC(=O)c2ccc(Cl)cc2)(C(F)(F)F)C(=O)N3)cc1OC (stereo unspecified),.,.,.,.,2%
CCC(C(=O)Nc1ccc(C)c(C)c1)n1c(=O)c(C(F)(F)F)nc2ccccc21 (stereo unspecified),.,.,.,.,2%
CCCSc1nnc2c(n1)OC(c1cccs1)Nc1ccc(Br)cc1-2 (stereo unspecified),.,.,.,.,0%
Cc1ccc(N2C(=O)C3C4C=CC(CNC(=S)N5CCN(c6ccccn6)CC5)(O4)C3C2=O)cc1 (stereo unspecified),0%,-6%,-22%,4µM*,-10%
CCN(CC)CCC(=O)N1c2ccccc2Sc2ccc(C(F)(F)F)cc21,.,.,.,.,0%
Cc1cc(O)c2c(O)c3c(O)cccc3cc2c1,.,.,.,.,0%
Cc1ccccc1NC(=O)CSc1nnc(-c2ccco2)c(-c2ccco2)n1,5%,1.8µM*,-6%,4%,20µM*
C=CCNC(=S)Nc1cccc2ccccc12,2%,16µM*,5%,-3%,0%
Cc1ccccc1N1CCN(CC(=O)Nc2nc(C)c(C(=O)N(C)C)s2)CC1,-6%,?,6%,-4%,-3%
COc1ccc(C(=O)N/N=C/C(C)c2ccccc2)cc1OC (stereo unspecified),1%,1%,2%,2%,0%
COc1cc(NC(=S)N2CCN(CCO)CC2)c(OC)cc1Cl,-1%,-3%,-1%,12%,-4%
CCOC(=O)c1ccc(CC(=O)c2ccc(O)c(O)c2O)o1,6%,11µM*,10%,4%,-1%
CCN1C(=O)CC(N2CCC(c3nc4ccccc4[nH]3)CC2)C1=O (stereo unspecified),9%,0%,-4%,-3%,5%
Cc1ccc(S(=O)(=O)N(Cc2n[nH]c(=S)n2-c2ccccc2)c2ccccc2)cc1,-24%,18%,0%,10%,7.9µM*
Cc1nn(-c2ccccn2)c2c1-c1nc(N)ncc1CC2,0%,16µM*,5%,4%,4%
SMILES,LmPK inhibitor,Giardia FBPA inh,SARS PLP yeast,RE007 growth inh,TbPYK inhibitor
CC1(C)CC/C(=C\c2ccc(Cl)cc2)C1(O)Cn1cncn1 (stereo unspecified),.,.,.,.,-6%[157 µM]
CC(C)COC(=O)NCC12C=CC(O1)C1C(=O)N(c3ccc(Cl)cc3)C(=O)C12 (stereo unspecified),-21%,2%,-18%,1.6µM*,-23%
O=C(O)c1ccc(N/N=C/c2c[nH]c3ccccc23)cc1,6%,-5%,-2%,-10%,-17%
Cc1ccc(N2C(=O)C3C4C=CC(CNC(=S)Nc5ccc(F)cc5)(O4)C3C2=O)cc1 (stereo unspecified),-2%,-10%,-82%,10µM*,-13%
CCCCn1c(=O)[nH]c2nc3cc(N)ccc3nc2c1=O,0%,0.14µM*,16%,0%,-4%
Cc1ccc(C(=O)O/N=C(\N)c2ccccn2)c(C)c1,6.3µM*,.,-25%,35µM*,?
O=C(C1CCN(C2CC(=O)N(Cc3ccccc3)C2=O)CC1)N1CCCCCC1 (stereo unspecified),-6%,1%,-34%,?,7%
CCOc1cc(C#N)c(NC(=O)c2ccc(OC)c(S(=O)(=O)N3CCN(c4ccccc4)CC3)c2)cc1OCC,.,.,.,.,4%
CCOc1ccc(-c2ccc(SC)nn2)cc1,5µM*,-1%,-5%,?,?
S=c1[nH]nc(-c2ccco2)n1C1CCCCC1,25µM*,-10%,28%,15%,?
O=C(c1cccs1)N1CCCc2cc(NS(=O)(=O)c3ccc(F)cc3)ccc21,.,.,.,.,1%
CCC(C(=O)Nc1cc(-c2cn3cccnc3n2)ccc1C)c1ccccc1 (stereo unspecified),.,.,.,.,-3%
S=C(SSC(=S)N1CCOCC1)N1CCOCC1,.,.,.,1%[18.4 µM],3.2µM*
COc1ccc(NC(=O)C(=S)N2CCCC2)cc1,0%,2%,2%,16µM*,1%
CCC(=O)CC,.,14µM*,.,.,.
CCCc1nnc(NC(=O)CN2CCN(C)CC2)s1,0%,?,.,15%,-5%
Cc1cccc(-c2n[nH]c(=S)n2Cc2ccccc2)c1,18µM*,8%,8.9µM*,7%,?
O=c1c(-c2ccc3c(c2)OCCO3)coc2cc(O)cc(O)c12,-21%,0%,-19%,-19%,0%
CC1COc2ccccc2C1=O (stereo unspecified),.,3%,.,.,.
C=C1N(C)c2cc([N+](=O)[O-])c(N)cc2C1(C)C,-8%,4.5µM*,1%,-28%,-15%
Cn1cccc1/C=C1\CCc2ccccc2C1=O,?,-15%,-19%,35µM*,?
CCc1nnc(SCC(=O)N(C)c2ccccc2)c2cc3sccc3n12,.,.,.,.,-13%
CCN(CC)C1CC(=O)N(c2cccc(Cl)c2)C1=O (stereo unspecified),-1%,12%,-23%,5.6µM*,-2%
Cc1c(C(=O)N2CCCC2)oc2c1-c1nn(CC(=O)NCc3cccc(Br)c3)cc1CC2,.,.,.,.,-3%
CCN(CCCNC(=O)c1cc2cc3ccc(OC)cc3nc2s1)c1ccccc1,.,.,-11%,.,1%
COc1cc([C@@H]2c3cc4c(cc3[C@@H](O[C@@H]3O[C@H]5CO[C@H](C)O[C@H]5[C@H](O)[C@@H]3O)[C@H]3COC(=O)[C@H]23)OCO4)cc(OC)c1OP(=O)(O)O,.,.,.,.,6%
CCC(c1nnnn1-c1ccc(OC)cc1)N1CCC(n2c(=O)[nH]c3ccccc32)CC1 (stereo unspecified),.,.,.,6%,-4%
Cc1cc(/C(N)=N/OC(=O)c2ccc(Cl)cc2)no1,16µM*,7%,-1%,-24%,-3%
Cc1ccc(-c2n[nH]c(=S)n2-c2ccccc2)cc1,?,11%,13%,18%,?
O=C1C(=O)c2ccc(-c3ccccc3)cc2-c2ccccc21,9%,0.28µM*,-78%,?,4%
